From PubChem
NPR1 antag = Natriuretic polypeptide receptor (hNpr1) antagonism - Primary qHTS | Atrial natriuretic peptide receptor 1 (Homo sapiens), P16066 | AID 1347048, 2019 | HEK293 hNpr1 GloSensor cGMP, ANP-stimulated luminescence | actives 1.6% (n = 76,000) | Potency, µM (titrated, usually from 46.3 µM), for the others: at the top dose activity change, negative = inhibition, actives largely listed as inhibitors; calls by dose curve; note: nearly all actives have a fitted effect of over 60% in size
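Compound pre-incubated 30 min at room temperature on GloSensor-loaded HEK293 cells stably carrying hNpr1 and the pGS-40F cGMP biosensor. Stimulation uses hNppA at 0.1 nM final; luminescence is taken at baseline and 20 min post-agonist.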
3T3 cytotox = Cytotoxic Profiling in NIH 3T3 Cell Line of Diverse Libraries Using Quantitative High-Throughput Screening. Potency, µM (doses to about 96.7 µM), without a hit: at the highest dose activity change, negative = cytotoxicity, hits mostly inhibitors. NIH 3T3 viability, CellTiter-Glo ATP luminescence, 48-72 h. AID 1345082, 2018. actives 4.3% (n = 94,000); note: nearly all actives have a fitted effect of over 55% in size
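ATP-dependent luminescence (CellTiter-Glo) served as the viability signal for NIH 3T3 cells treated with compound for 48 or 72 hr at 37 °C.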
Luciferase inh = Firefly luciferase inhibition profiling of diverse chemical library using quantitative high-throughput screening | Luciferin 4-monooxygenase (Photinus pyralis), P08659 | purified P. pyralis luciferase, luminescence, biochemical | Potency, µM (top dose mostly 115 µM), hits mostly inhibitors | actives 2.5% (n = 76,000) | AID 1347043, 2019; note: nearly all actives have a fitted effect of over 65% in size
Target sequence (P08659 whole entry, looked up): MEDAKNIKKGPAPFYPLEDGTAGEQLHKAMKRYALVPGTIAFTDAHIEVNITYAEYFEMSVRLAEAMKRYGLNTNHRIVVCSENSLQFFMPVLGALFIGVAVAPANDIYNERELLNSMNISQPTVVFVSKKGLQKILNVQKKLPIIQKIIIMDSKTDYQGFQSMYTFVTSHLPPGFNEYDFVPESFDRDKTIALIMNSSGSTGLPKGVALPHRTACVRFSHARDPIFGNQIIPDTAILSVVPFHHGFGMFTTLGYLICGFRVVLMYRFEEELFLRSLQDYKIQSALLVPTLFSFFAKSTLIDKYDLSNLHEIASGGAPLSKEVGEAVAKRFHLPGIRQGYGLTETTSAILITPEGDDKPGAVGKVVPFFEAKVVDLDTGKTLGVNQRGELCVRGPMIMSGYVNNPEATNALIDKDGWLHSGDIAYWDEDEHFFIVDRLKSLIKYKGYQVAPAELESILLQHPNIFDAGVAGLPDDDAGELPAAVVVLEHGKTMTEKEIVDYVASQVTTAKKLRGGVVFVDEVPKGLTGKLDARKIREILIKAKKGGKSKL
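Inhibitors were tested against purified firefly luciferase in a biochemical, low-substrate format (both substrates at 10uM) and luminescence measured with a CCD imager.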
HEK cytotox = Cytotoxic Profiling in HEK 293 Cell Line of Diverse Libraries Using Quantitative High-Throughput Screening | HEK 293 viability, ATP luminescence (CellTiter-Glo), 48-72 h | Potency, µM (series often up to 115 µM), for inactives: at the highest dose activity change, negative = cytotoxicity, most hits filed as inhibitors | actives 6.6% (n = 94,000) | AID 1345083, 2018; note: nearly all actives have a fitted effect of over 60% in size
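HEK 293 cells seeded at 250 cells/well were exposed to compound for 48 or 72 hr at 37 degree Celsius. Viability taken as ATP content by CellTiter-Glo luminescence.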
Numbers without * were called inactive; i = inactive; ? = inconclusive; / = no result given; [ ] = remark or other dose. The list is not random: actives were taken first. Their share in the collection is about 11%. Unless noted, calls come from the whole dose curve; as a rule, active = well fitted curve in the direction sought with a large enough effect; inconclusive = small, poorly fitted or top-dose-only effect, or another doubt; inactive = no such curve, though single readings can be large; an effect the other way counts as inactive or inconclusive. % is set by controls: 0 for no effect and ±100 for the full control effect; potency is the fitted concentration of half-maximal effect.

SMILES	NPR1 antag	3T3 cytotox	Luciferase inh	HEK cytotox
COc1ccccc1CNC(=O)CNC(=O)c1cccc(-c2ccc(C(F)(F)F)cc2)c1	/	?	/	35µM*
COc1ccccc1C(=O)N1CCC2(CC1)OC(=O)N(Cc1csc(C)n1)C2(C)c1ccccc1 (stereo not given)	-1%	?	i	-7%
O=C1Nc2ccccc2C(=O)N2CC[C@H](NS(=O)(=O)c3cccs3)[C@@H]12	6%[70.6 µM]	-22%[174 µM]	i	-11%[172 µM]
Cc1ccsc1C(=O)N1CCC2(CC1)CC(N(Cc1ccc(F)cc1)C1CC1)CCO2 (stereo not given)	-25%	?	i	?
COc1ccc(Cl)cc1C(=O)NC1CCN(c2cc(-c3cccs3)[nH]n2)CC1	-22%	7.9µM*	i	?
Cn1cc(CN2C[C@@H]3C[C@H]2C(=O)N(CC2CC2)c2ccccc2O3)c2ccccc21	-9%[70.6 µM]	100µM*	i	?
Cc1ccccc1N1CCN(C(=O)c2ccc(Cn3ccn4nc5c(c4c3=O)CCCC5)cc2)CC1	-28%	?	i	20µM*
COc1ccc(CN2CC(N(C)c3ccccc3C)C2)cc1	/	79µM*	/	?
CC(=O)Nc1ccc(CN(C)Cc2cccc(C(F)(F)F)c2)cc1	/	-26%	/	?
CC(C)(C)C(=O)Nc1nc2c(s1)C[C@@H]1[C@](C)(CO)[C@H](O)CC[C@@]1(C)[C@@H]2CC(=O)NC1CCCC1	0%	-26%	i	-21%
O=C(Nc1ccc2c(N3CCOCC3)ncnc2c1)c1ccc(F)c(Cl)c1	-1%	35µM*	i	?
COc1ccc(-c2cnc([C@@H]3COCCN3Cc3cn(C)c4ccccc34)[nH]2)cc1	?	63µM*	i	?
CC(C)(C)OC(=O)NCCCC(=O)N1CCC(n2c(=O)[nH]c3ccccc32)CC1	20µM*	-30%	i	?
COc1cccc(N2CCN(C(=O)C3CCCN(c4cnc5nccnc5c4)C3)CC2)c1 (stereo not given)	?	?	i	40µM*
COc1ccccc1C(=O)N1CCC(Cc2nc(C(C)C)no2)CC1	-4%	-20%	i	?
COc1ccc(CN2Cc3[nH]cnc3C[C@H]2C(=O)N2CCC(Cc3ccccc3)CC2)cc1	-12%	18µM*	i	79µM*
Cc1ccncc1C(=O)N1CCCN(Cc2ccncc2)C(c2ccccc2)CC(=O)NCC1 (stereo not given)	-2%	-10%	i	-5%
O=C(NCCc1ccc(Cl)cc1)c1cc(-c2cc(Cl)cc(Cl)c2)c2cccn2n1	/	-25%	/	-20%
CCC(=O)N1CC(Oc2ccccc2-c2nc(C3CC3)no2)C1	/	-16%	/	-2%
COc1ccccc1C(=O)Nc1cc(C2CC2)nn1-c1ccccc1	/	22µM*	/	?
Cc1cccc(-n2nc(C)c(CCC(=O)N(C)C(C)C)c2Oc2ccccc2C)c1	?	28µM*	i	?
COc1cccc(N2C(=O)NC(=NC3CCCCC3)C23CCN(C(=O)c2ccc(C(F)(F)F)cc2)CC3)c1	/	-23%	/	-27%
Cc1cccc(NC(=O)N2CCc3c(c4cc(F)ccc4n3C)C2)c1	-15%	?	?	?
CC(C)(C)c1cc(C[C@H]2CNCC[C@H]2CC(=O)Nc2nccs2)no1	5%[70.6 µM]	?	i	100µM*
CC1(C(=O)Nc2ccccc2)COCc2cnc(Nc3ccccc3)nc21 (stereo not given)	-15%[70.6 µM]	?	i	79µM*
SMILES	NPR1 antag	3T3 cytotox	Luciferase inh	HEK cytotox
O=C(O)c1cccc(-c2n[nH]c3c2CC(=O)N(CC2CCOCC2)C3)c1	5%[70.6 µM]	?	i	i
Cc1noc(C)c1Cn1cc2c3c(cccc31)[C@H](CC(C)C)N[C@H](C(=O)NCC1CC1)C2	5%[70.6 µM]	?	i	?
Cc1cc(C(=O)NCC23CCC=C2N(C)C(=O)CC3)n(C)n1 (stereo not given)	/	-18%	/	i
CC(C)NC(=O)c1ccccc1OCC1CCCN(CC2=Cc3ccccc3OC2)C1 (stereo not given)	-20%	?	i	35µM*
O=C(COc1ccc(Cl)cc1)N1CCC[C@H]1c1nc(-c2ccc(F)cc2)no1	-19%	?	i	?
CCC(CC)C(=O)NC[C@@H]1C=C(C)[C@H](Cc2nc3ccc(C)cc3[nH]2)C[C@H]1C(C)C	-17%[70.6 µM]	?	i	63µM*
CC(=O)N1CCN(C(=O)c2cc(-c3cc(Cl)cc(Cl)c3)c3nncn3n2)CC1	/	-16%	/	0%
COCCNC(=O)c1ccc2oc(-c3ccncc3)nc2c1	/	-18%[138 µM]	/	-13%[172 µM]
O=C1CCN(Cc2cccnc2)CCCC(C(=O)NCc2cc(F)cc(F)c2)CCN1 (stereo not given)	-3%	-13%	i	-25%
CC(C)Cc1nc(CN2C[C@@H]3CC[C@H](C2)N(Cc2ccccc2)C3)no1	-3%	?	i	?
CCc1nc2c(c(-c3ccc(Cl)cc3)n1)CN(Cc1cccc(F)c1)CC2	-14%	11µM*	i	20µM*
CC(C)c1noc(CN(C)C(=O)c2csc3nc(-c4ccc(F)cc4)cn23)n1	?	?	i	45µM*
CCNC(=O)Cc1c[nH]c2ncc(-c3cccnc3OC)cc12	-15%[70.6 µM]	89µM*	i	-38%[172 µM]
NCc1ccccc1-c1ccc(OC(F)(F)F)cc1	/	?	/	56µM*
O=C(NC1CCN(c2nccc(Nc3ccccc3Cl)n2)CC1)C1CC1	/	28µM*	/	?
CC(C)c1nc2c(c(-c3ccc(O)cc3)n1)CN(Cc1ccc(C(F)(F)F)cc1)CC2	2%	?	i	40µM*
CCCc1cc(N2CCC(NCCOC(C)C)CC2)nc(C)n1	7%	-4%	i	-10%
CC(C)Cc1cc(C(=O)N[C@H](C2CCNCC2)C2CC(O)C2)nc(N)n1 (stereo not given in full)	4%	4%	i	-3%
c1ccc2c(Cc3nnc([C@H]4CCN(C5CCCCC5)C4)o3)c[nH]c2c1	-3%[70.6 µM]	-27%[138 µM]	i	?
Cc1cc(C)n(-c2cccc(-c3nc(C4CCOC4)no3)c2)n1 (stereo not given)	5%	?	i	?
Cc1cccc(-c2nc3cc4c(cc3cc2CN2CCC[C@H]2C(N)=O)OCO4)c1	4%	?	i	?
Cc1nnc2ccc(N3CCN(C(=O)C(C)(C)C)CC3)nn12	/	-21%[138 µM]	/	-25%[172 µM]
COc1ccc(CN2CCNc3cc(Nc4ccccc4)ncc3C2)cc1	-30%[70.6 µM]	?	i	71µM*
COc1cc(CN2CC[C@H](c3nc4ccccc4o3)C2)cc(OC)c1OC	-23%[70.6 µM]	?	i	71µM*
